From PubChem BioAssay AID504863 (Sanford-Burnham Center for Chemical Genomics, 2011) come the findings set out here.

In the assay the test system is diaphorase (Clostridium kluyveri). Put plainly: C. kluyveri diaphorase inhibition, resazurin coupling – biochemical, fluorescence intensity, 30 µM NADPH, counter-screen for P. falciparum G6PD inhibitor project, confirmation (AID 504863).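 Further: 0% = DMSO with enzyme and 100% = DMSO wells lacking diaphorase.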 The note with it: Diaphorase/resazurin coupled assay, resorufin fluorescence, at 20 µM, stronger effect = higher value. A general note: Resazurin is reduced to fluorescent resorufin, in cell work by metabolically active cells.

This is one part of the list. Values without a mark were called inactive. Calls of active or inactive are those of the source.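 How the source made its calls: active means inhibition averaging 50% or more, tested at 20 µM; inactive means the rest.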

As usually defined, the inhibition is the drop in the measured response relative to a control, in per cent.

As for `Cc1ccc(/C=C/C(=O)Nc2ccc([N+](=O)[O-])c(NC(=O)/C=C/c3ccc(C)o3)c2)o1`, the inhibition was -7.03%.
In the case of `O=C1C=CC(=O)N1c1ccc(N2CCCCC2)cc1`, the inhibition is -16.6%.
Then `COc1ccc2c(c1)c(=Cc1ccc(N(C)C)cc1)c1cc(-c3ccccc3)[n+](C)n12`, with 15.6%; and `COc1ccc(OCc2nnc3n2N=C(c2ccccc2)C(CC(=O)O)S3)cc1` (stereo not given), with 1.64%; and `CCN1CCCC1CNC(=O)c1ccc2c(c1)NC(=O)/C(=C\c1ccccc1F)S2` (stereo not given), with -9.58%.
Then `COc1cccc(C(=O)Nc2nnc(S(=O)(=O)N3CCCCC3)s2)c1`, with 57% (active); and `COc1cccc(C(=O)Nc2nnc(S(=O)(=O)N(C)c3ccccc3)s2)c1`, with 56.8% (active); and `C=CCc1ccccc1OCC(=O)N/N=C/c1ccccc1OCC`, with 43.5%.
Turning to `CCSc1nnc(NC(=O)c2ccc(C)cc2)s1`, the inhibition was 56.5% (active).
For the compound `O=C(Nc1nc(-c2ccncc2)cs1)C1COc2ccccc2O1` (stereo not given), the inhibition was -24.7%.
As for `CCOC(=O)C1=C(c2ccc(OC)cc2)C(=O)c2ccccc2C1=O`, the figure is 85.7% (active); as for `O=[N+]([O-])c1c(NCCO)cc(Sc2nc3ccccc3s2)c2nonc12`, 0.96%; as for `COc1c(O)ccc2c1CN1CCc3cc4c(cc3C1C2)OCO4` (stereo not given), 8.58%.
As for `Cc1cccc(C(=O)Nc2nnc(S(=O)(=O)N3CCCCCC3)s2)c1`, the figure is 36.1%; as for `CCN(CC)c1ccc2oc(=O)c(C)nc2c1`, 62.5% (active).
